Test results taken from the supplement of paper PMC6555819.

Columns and labels:
Assay in all cases: PBM binding z-score (relative to random genomic background probes); higher = stronger binding; sequences stand for … in GC…GCGATTGACAGCGTAGAATGAAGG
[1] = tested on: RARb homodimer (NR concentration 270 nM)
How it was run: (§1)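 The probes on custom Agilent 4×180K protein-binding microarrays were double-stranded, with 34-nt variable regions bearing direct-repeat seeds, single-nucleotide variants, half-site ablations and random human genomic background sequences. Incubation lasted 1 h with ligand-free nuclear receptor dimers in PBS pH 7.4, 2% milk, 0.02% Triton X-100, 1 mM DTT, 0.2 mg/mL BSA and 0.4 mg/ml salmon testes DNA. Antibodies against each partner (one per run) detected bound dimers, and fluorescence scans were regression-normalized. Binding z-scores take the random background probes as reference.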

[2] = tested on: RARg:RXRa (NR concentration 270 nM, RXRa partner concentration 90 nM)
How it was run: as §1

[3] = tested on: RARg homodimer (NR concentration 270 nM)
How it was run: as §1

[4] = tested on: RXRa DBDmut IVT, anti-RXR (DBD mutation: RXRa K156A/R161A, NR concentration 90 nM)
How it was run: as §1

[5] = tested on: RXRa homodimer (NR concentration 180 nM)
How it was run: as §1

[6] = tested on: THRa:RXRa (NR concentration 90 nM, RXRa partner concentration 90 nM)
How it was run: as §1

[7] = tested on: THRa homodimer (NR concentration 90 nM)
How it was run: as §1

[8] = tested on: VDR homodimer (NR concentration 270 nM)
How it was run: as §1

| Sequence | PBM binding z-score [1] | PBM binding z-score [2] | PBM binding z-score [3] | PBM binding z-score [4] | PBM binding z-score [5] | PBM binding z-score [6] | PBM binding z-score [7] | PBM binding z-score [8] |
| --- | --- | --- | --- | --- | --- | --- | --- | --- |
| AGTCAAAGTTCATCTAGGTAACGTTAGATATGCT | 3.74 | 5.6 | 6.39 | 4.62 | 4.96 | 2.94 | 0.114 | 5.6 |
| TCTCGTAGGACACGAAGGTCAGAGCTTTCCAGAG | 3.42 | 2.46 | 2.96 | 0.604 | 1.63 | 1.98 | 0.187 | 0.463 |
| AGTCAAAGTTCACTAGGTAGCGTAAGATTCAGCT | 3.47 | 4.95 | 5.68 | 4.01 | 3.68 | 1.66 | -0.346 | 3.7 |
| CCAGACAGGTGAAAGGCAACTCAGTCTGGTACGC | 0.304 | 0.225 | 0.332 | -0.268 | 0.712 | 0.000923 | -0.701 | 0.202 |
| ATCGAAAGGTCGACGAGGTGAGGATACACCGTTT | 3.11 | 4.27 | 4.37 | 1.15 | 4.45 | 4.09 | 2.24 | 1.2 |
| CGTCAAAGTACAAGGTAACGTAACAGAAAGCAGC | 0.287 | 0.552 | 1.1 | 0.923 | 0.455 | 1.37 | 0.356 | -0.157 |
| TGAAGGAGGTTAAAGATCAGGGAACGTGGCGTCG | 1.01 | 1.89 | 0.932 | -0.223 | 3.25 | 1.26 | 0.214 | 0.438 |
| ACTCGGAGGACAAAGGTCAGCGCTACGCCAGTGA | 4.95 | 6.38 | 5.4 | 1.36 | 5.69 | 3.54 | 0.928 | 1.34 |
| ATACCAAGGTGATCGTGAGGTCGTTGCTACTAAC | 1.88 | 2.03 | 0.891 | 0.967 | 1.56 | 3.25 | 2.43 | 3.33 |
| CTCGAAAGGTCCGTTGAGGTGAGTATACGGATAA | 0.529 | 0.513 | 0.708 | 0.119 | 0.313 | 4.14 | 0.988 | 0.885 |
| TTACCAAGGTGAAGGTCGTTGAACCCTCTGTAGA | 2.16 | 1.94 | 1.52 | 0.243 | 3 | 2.74 | 1 | 1.63 |
| CAGCCTAGGTCAGGGCCACTATAGGAGGAACGTT | 2.67 | 3.08 | 3.7 | 0.123 | 1.84 | 2.19 | 0.516 | -0.129 |
| CGTCAAAGTTCAACTAAGGTAACCTAAAGCACGC | 4.36 | 6.08 | 6.64 | 4.81 | 4.92 | 5.31 | 2.1 | 4.48 |
| CCTATTAGCTGACCATAAGGGCAACCGAAGCTCG | 1.61 | 0.474 | 0.729 | 0.637 | 0.376 | 1.38 | 1.18 | 0.435 |
| TCTTGTAGATCAACAGGAGGTTAACAAAGATCGA | 0.875 | 1.22 | 0.542 | 0.267 | 1.3 | 1.22 | 0.0101 | -0.33 |
| CCTACTGGGCTAAGGTCATTGATCAGTCAAAGCA | 3.59 | 4.14 | 3.51 | 1.83 | 4.07 | 3.95 | 4.04 | 2.94 |
| ACTAGCAGGCCAAGTTTGGGTCACGCAAACAAAG | 2.72 | 3.25 | 2.19 | -0.213 | 1.71 | 3.3 | 1.78 | 0.403 |
| TCTTGTAGATCAAGCATGTTAAGAAAGCCTGAGT | -0.365 | -0.147 | -0.0954 | 0.943 | 0.122 | -0.0977 | -0.856 | 0.128 |
| ACAGACAGGTGGTGAAGGTAACTCAGGCTATCAT | 0.218 | 0.00728 | -0.0161 | -0.443 | 0.0945 | 0.769 | 0.206 | -0.381 |
| CAGCCTAGGTCACGGCCAGTATAGGAGGAACGTT | 3.53 | 5.27 | 5.72 | 1.1 | 4.43 | 3.65 | 1.98 | 0.435 |
| GCTGCTAGGTGAGGTTGGTCAGCTAACGGGTACG | 0.45 | -0.285 | -0.239 | -0.389 | -0.532 | 0.337 | -0.133 | -0.159 |
| ATCACTAGGTAAGACTCAGTTCAGTGAAGAACGC | 0.405 | 0.282 | 0.333 | 0.204 | -0.0584 | 0.526 | 0.536 | 1.28 |
| TCATATAGGTATACAGGTGAAAGTCCGTAAGTTA | 0.863 | 0.487 | 0.35 | 1.58 | 1.14 | 0.729 | 0.585 | 0.541 |
| TCTTGTCGATCAAAGGTTAAGAAAGCCGAAGCCT | 1.49 | 2.01 | 0.765 | 0.676 | 2.43 | 1.33 | -0.0604 | 0.0763 |
| TCATATAGGTAATACATGTGAAAGTCGGCATCTA | -0.0768 | 0.625 | 0.544 | 1.57 | 1.14 | 0.246 | -0.0874 | 0.128 |
| GCGACTGGGACATCAGCAGGTTACCATAACTTAA | 0.428 | -0.00527 | 0.0107 | -0.5 | 0.176 | 0.674 | 0.0254 | -0.459 |
| GCTTACGGGTCAAAGGTTATAGCCTGAATAGAAT | 3.15 | 6.87 | 4.5 | 2.7 | 9.3 | 4.01 | -0.0478 | 1.65 |
| ACAGACAGGTGAGTGAAGGTAACTCATCTGGACG | -0.00809 | 0.205 | 0.564 | -0.622 | 0.146 | 1.57 | -0.651 | -0.803 |
